Screens (PubChem)
Hits are enriched below; roughly 2.1% of the tested compounds scored in any of these assays.
TDP43 rescue = rescues yeast growth from TDP-43 toxicity | TDP-43 expressing yeast growth rescue, BacTiter-Glo, 24 h | Potency, µM (series often up to 46.1 µM), inactives show top-dose growth rescue (activation), most hits filed as activators | hit rate 1.8% among 410,000; further: % of control where 0% means no effect; nearly all actives have a fitted effect of over 50% in size
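Growth rescue of TDP-43-toxic yeast measured as ATP luminescence (BacTiter-Glo). Cells grown to mid-log in raffinose, induced in galactose at OD600=0.02, exposed to compound 24 hr at 30 deg C.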
Abeta rescue = A-beta toxicity reversal in yeast | yeast expressing A-beta42, growth rescue, OD600, 48 h; response scale: 0% DMSO, 100% iron-clioquinol control | Potency, µM (top dose mostly 46.1 µM), hits mostly activators | hit rate 0.063% among 410,000 | AID 1347071; further: nearly all actives have a fitted effect of over 55% in size
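Growth rescue measured by 600 nm absorbance after 48 h yeast culture at 30 C with compound. Values normalized between DMSO and an equimolar ferric chloride plus clioquinol control.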
FUS suppressor = FUS proteinopathy suppression in yeast. AID 1347120. hit rate 0.24% among 390,000. S. cerevisiae FUS-expressing, growth rescue, OD600, 24 h. Potency, µM (series often up to 76.6 µM), actives largely listed as activators;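 further: plate controls were DMSO vehicle for no effect and reference control for full effect; nearly all actives have a fitted effect of over 55% in size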
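Cultures pregrown in 2.5% raffinose medium are shifted to minimal medium containing 2% galactose to express toxic FUS. Compounds are tested at several concentrations. After 24hr at 30C, growth is quantified at 600 nm absorbance.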
aSyn yeast inh = rescues yeast growth from alpha-synuclein toxicity; Potency, µM (top dose mostly 46.1 µM), inactives show at the top dose growth rescue (activation), most hits filed as activators; hit rate 0.14% among 370,000; Yeast expressing alpha-synuclein, growth rescue, BacTiter-Glo, 24 h; AID 652106; further: % of control where 0% means no effect; nearly all actives have a fitted effect of over 65% in size
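Galactose-induced alpha-syn yeast (OD600=0.02, raffinose-pregrown) + pinned cpd, 24 hr, 30 deg C; growth by BacTiter-Glo luminescence. Growth restoration scores as activation.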
The depositor's hits bear a star; i = inactive; ? = inconclusive; . = not tested or not shown; [ ] = another dose, or the depositor's remark. The call rests on the fitted dose curve; in most records, active means well fitted curve in the direction sought with a large enough effect; inconclusive means small, poorly fitted or top-dose-only effect, or another doubt; inactive means no such curve, though single readings can be large; an effect the other way counts as inactive or inconclusive. Potency means the concentration at half of the fitted maximal effect.

SMILES	TDP43 rescue	Abeta rescue	FUS suppressor	aSyn yeast inh
COc1ccc(OC)c(C(=O)c2ccc([N+](=O)[O-])cc2)c1	-20%	i	i	12%
O=C(CC(=O)c1ccccc1O)c1cccc(F)c1	-24%	i	.	13µM*
COC(=O)[C@]1(Cc2ccccc2)N[C@H](c2ccc(-c3ccccc3)cc2)[C@@H]2C(=O)N(C)C(=O)[C@@H]21	11%	i	i	6%
CCOC(=O)N1C(=O)[C@@](c2ccc(Cl)cc2)(C(C)C)N1C(=O)OCC	20µM*	i	i	-27%
COc1ccc(CCNC(=O)Cn2cc(C(=O)c3ccc(F)cc3)c(=O)c3ccc(C)nc32)cc1OC	-5%	i	i	.
CC(=O)NCc1ccc(C(=O)CCl)cc1	21%[9.22 µM]	i	i	-17%
COc1ccc(S(=O)(=O)N(CC(=O)Nc2ccc(F)c(Cl)c2)c2ccc(C)cc2)cc1OC	24%	i	i	-2%
O=C(Nc1ccccc1Cl)c1ccccc1CC(O)(c1ccccc1)c1ccccc1	-13%	i	i	-20%
C=CCSc1nnc(-c2sc(-c3ccccc3)nc2C)n1C	16µM*	i	i	.
c1ccc(Nc2nc(-c3cccs3)cs2)nc1	35µM*	i	i	-21%
